Screens deposited in PubChem BioAssay by National Center for Advancing Translational Sciences (NCATS).
ALDH1A1 block: qHTS Assay for Inhibitors of Aldehyde Dehydrogenase 1 (ALDH1A1); Purified ALDH1A1, NADH fluorescence, propionaldehyde substrate; Aldehyde dehydrogenase 1A1 (Homo sapiens), P00352; 7.3% of 220,000 active; Potency, µM (doses to about 75.3 µM), without a hit: at the top dose activity, negative = inhibition, actives largely listed as inhibitors; active means well fitted inhibition curve with a large enough effect, not every such curve was filed as active; inconclusive means small, poorly fitted or top-dose-only effect, or another doubt; inactive means no such curve, though single readings can be large or run the other way;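 further: plate controls were no enzyme wells and a reference inhibitor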
Target sequence (P00352 whole entry, looked up): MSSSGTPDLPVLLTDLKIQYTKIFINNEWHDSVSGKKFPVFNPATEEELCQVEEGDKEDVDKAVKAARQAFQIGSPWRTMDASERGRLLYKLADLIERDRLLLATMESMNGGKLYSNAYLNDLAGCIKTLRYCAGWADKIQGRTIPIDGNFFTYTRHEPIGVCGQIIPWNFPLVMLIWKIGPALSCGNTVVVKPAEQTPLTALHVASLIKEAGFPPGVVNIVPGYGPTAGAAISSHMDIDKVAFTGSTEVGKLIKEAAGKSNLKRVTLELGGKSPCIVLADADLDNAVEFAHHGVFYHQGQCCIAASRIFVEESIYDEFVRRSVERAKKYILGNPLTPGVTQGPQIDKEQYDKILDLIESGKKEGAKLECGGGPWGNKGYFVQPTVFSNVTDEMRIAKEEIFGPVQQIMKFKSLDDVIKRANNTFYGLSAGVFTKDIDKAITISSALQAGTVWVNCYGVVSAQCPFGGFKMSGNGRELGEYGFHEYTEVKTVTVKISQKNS
HTT aggregate: qHTS Multiplex Assay to Identify Dual Action Probes in a Cell Model of Huntington: Aggregate Formation (GFP). PC12 HttQ103-GFP aggregates, Acumen cytometry, 40 h. Potency, µM (series often up to 46.1 µM), without a hit: at the highest dose activity change, negative = inhibition, hits mostly inhibitors. 1.1% of 220,000 active. AID 1688, 2009; further: on the % scale 0 is the no-effect control and ±100 the full control effect; nearly all actives have a fitted effect of over 60% in size
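PC12/HTTQ103-GFP, ecdysone-inducible; teb 100 nM; cpd qHTS titration; GFP aggregates read on laser cytometer, Ex 488/Em 500-530 nm.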
HPGD block: qHTS Assay for Inhibitors of HPGD (15-Hydroxyprostaglandin Dehydrogenase); 15-hydroxyprostaglandin dehydrogenase [NAD(+)] (Homo sapiens), P15428; purified HPGD, NADH fluorescence kinetic, PGE2 substrate; Potency, µM, inactives show at the top dose activity change, negative = inhibition, usual class: inhibitors; 4.3% of 150,000 active; AID 894, 2007; active means well fitted inhibition curve with a large enough effect, not every such curve was filed as active; inconclusive means small, poorly fitted or top-dose-only effect, or another doubt; inactive means no such curve, though single readings can be large or run the other way; further: on the % scale 0 is the no-effect control and ±100 the full control effect
Target sequence (P15428 whole entry, looked up): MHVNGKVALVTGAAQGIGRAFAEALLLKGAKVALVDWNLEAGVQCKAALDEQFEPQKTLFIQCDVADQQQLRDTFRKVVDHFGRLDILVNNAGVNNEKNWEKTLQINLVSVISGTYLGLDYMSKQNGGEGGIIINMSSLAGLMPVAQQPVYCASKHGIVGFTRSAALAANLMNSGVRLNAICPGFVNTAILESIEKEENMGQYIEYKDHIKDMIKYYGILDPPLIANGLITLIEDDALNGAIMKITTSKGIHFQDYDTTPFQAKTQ
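NADH formation kinetics: reaction with 30 uM PGE2 and 1 mM NAD+ (final), 20 nM enzyme, Tris-HCl pH 8 with Tween 20, after 15 min compound preincubation at room temperature. Fluorescence change, last versus first of five reads.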
Luc counter: Counterscreen for Luciferase (Kinase-Glo TM) Inhibition | 0.28% of 200,000 active | AID 1379, 2008 | Potency, µM (highest dose often 38.3 µM), inactives show at the top dose activity change, negative = inhibition, usual class: inhibitors | Kinase-Glo luciferase, ATP luminescence, 8 min | Luciferin 4-monooxygenase (Photuris pensylvanica), Q27757; further: on the % scale 0 is the no-effect control and ±100 the full control effect; nearly all actives have a fitted effect of over 60% in size
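Substrate mix (final 50 mM imidazole pH 7.2, 50 mM KCl, 7 mM MgCl2, 10 uM ATP, 0.01% Tween 20, 0.05% BSA) plus pin-tool compound, then Kinase-Glo detection mix; 8 min ambient, luminescence read.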
Lamin A splicing: qHTS Assay for Modulators of Lamin A Splicing; HeLa LMNA splicing GFP/RFP minigene ratio, 48 h; Potency, µM (series often up to 46.1 µM), for inactives: at the highest dose ratio change, negative = inhibition, actives largely listed as inhibitors; 0.01% of 200,000 active; active means well fitted inhibition curve with a large enough effect in the signal ratio, with a control signal flat, not every such curve was filed as active; inconclusive means small, poorly fitted or top-dose-only effect, or effect the other way, or a change in a side signal; the % refers to the signal ratio; further: on the % scale 0 is the no-effect control and ±100 the full control effect
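S3 HeLa stable clones carrying a lamin A-EGFP splicing minigene plus DsRed2 were seeded at 600 cells/well in Opti-MEM with 2% FBS, pin-dosed and incubated 48 h at 37°C. Acumen cytometry (488 nm) gave the GFP/RFP total-intensity ratio.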
HTT ATP protect: qHTS Multiplex Assay to Identify Dual Action Probes in a Cell Model of Huntington: Cytoprotection (ATP); 0.14% of 230,000 active; Potency, µM (titrated, usually from 56.4 µM), inactives show cytoprotection (ATP increase), most hits filed as activators; PC12 HTT-Q103 induced, cytoprotection, ATP luminescence, 40 h; further: % of control where 0% means no effect; nearly all actives have a fitted effect of over 45% in size
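Cells were plated at 1500 per well in phenol red-free DMEM with 5% equine and 5% calf serum. Tebufenozide (100 nM final) and compounds were added, then ATPlite reagent, and luminescence was read.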
* hit, by the source's call; u = inconclusive; x = not tested or not shown; [ ] = dose if it differs, or a comment. Only some compounds are listed: those with a hit (about 9% of all), similar ones and a draw of the others. Unless noted, the call rests on the fitted dose curve; in most records, active means well fitted curve in the direction sought with a large enough effect; inconclusive means small, poorly fitted or top-dose-only effect, or another doubt; inactive means no such curve, though single readings can be large; an effect the other way counts as inactive or inconclusive. Potency means the concentration at half of the fitted maximal effect.

SMILES	ALDH1A1 block	HTT aggregate	HPGD block	Luc counter	Lamin A splicing	HTT ATP protect
Cc1cc(C(=O)OCC(=O)N2CC(C)OC(C)C2)ccc1[N+](=O)[O-] (configuration not stated)	u	11.4%	x	-1.0%	-5.1%[46 µM]	7.2%[10 µM]
O=C(NCc1ccc(Cl)cc1)c1ccccc1Oc1ccccc1	u	u	10µM*	-2.8%	7.3%	-82.7%
COc1ccc(C(C)(C)C)cc1NC(=O)c1c(C)noc1C	1.2%	0.562µM*	-10.1%	0.5%	-2.2%	-0.3%
O=C(Nc1ccc2c(c1)OCO2)Nc1ccc2c(c1)OCO2	-4.1%	x	x	-4.4%	-1.1%[46 µM]	x
COC(=O)C1=C(O)/C(=C\c2cc(C)n(-c3ccccc3F)c2C)N=C1C	11.2µM*	-19.8%	x	-1.3%	x	u
CNS(=O)(=O)c1cccc(C(=O)NCC(c2cccs2)N(C)C)c1 (configuration not stated)	2.7%	-4.4%	-1.0%	1.8%	-0.2%	-2.3%
Cc1cc(NC(=O)c2cc(-c3ccccc3)on2)no1	1.0%	20.1%	-15.6%	-5.4%	-2.3%	-3.8%
CC(=O)Nc1sc(N/N=C\c2ccc(O)cc2)nc1-c1cccs1	x	44.1%[9.22 µM]	x	x	x	8.0%[10 µM]
Cc1ccccc1OCC(=O)NC(=S)Nc1ccc(N2CCOCC2)c(Cl)c1	u	14.5%	-25.6%	0.2%	-4.6%	37.3%
CN1CCN(NC(=O)CN2C(=O)/C(=C/c3ccccc3Cl)SC2=S)CC1	u	29.4%	12.6µM*	2.5%	-22.4%	-5.2%[10 µM]
O=C(Nc1ccc([N+](=O)[O-])cc1)Nc1ccc(OC(F)F)c(Cl)c1	-1.4%	11.2µM*	-4.4%	0.5%	u	x
Nc1nnc(CCc2ccccc2)s1	1.6%	-4.6%	-9.0%	-5.3%	9.1%	-6.3%
CCC(C)(C)n1nnnc1CN(Cc1ccc(Cl)cc1)Cc1ccco1	10µM*	-10.7%	-13.1%	3.0%	0.7%	5.6%[10 µM]
COc1cccc(-c2cc(C(=O)NC3CCCC3)no2)c1	u	2.3%	15.8µM*	2.6%	-9.6%	-36.7%
O=[N+]([O-])c1ccc(/C=N/n2c(CO)nc3ccccc32)s1	3.3%	2.9%	-8.0%	2.2%	u	9.9%[10 µM]
Cc1ccc(NC(=O)Cn2nnc(C(=O)NCc3cccs3)c2N)cc1	17.7%	21.2%	-1.6%	2.0%	-0.6%	-0.1%[10 µM]
CCCN1C(=O)CC(Sc2ncccc2C(=O)O)C1=O (configuration not stated)	x	-37.6%[9.22 µM]	x	x	x	-2.8%[10 µM]
CC1CC(C)CN(c2ncc3c(n2)CC(c2ccccc2)CC3=O)C1 (configuration not stated)	u	-9.9%	u	-1.3%	-0.8%	-0.2%[0.074 µM]
CCOC(=O)c1ccc(S(=O)(=O)N2CCN(C(=O)CSc3nc4ccccc4o3)CC2)cc1	-3.5%	0.4%	-10.5%	-0.2%	-15.3%	21.6%[10 µM]
Cc1ccccc1NS(=O)(=O)c1cc(C(=O)NCCC2=CCCCC2)ccc1Cl	20µM*	-32.0%	4.9%	-2.0%	u	-55.9%
CCOC(=O)c1cccc(NC(=O)CCS(=O)(=O)c2cccc3nsnc23)c1	22.4µM*	8.3%	u	0.5%	-6.8%	17.6%
CC(C)(C)c1ccc(C(=O)C=[N+]=[N-])cc1	6.31µM*	u	-22.3%	-2.7%	0.2%	6.7%
CC(C)(C)OC(=O)N/N=C/c1ccc(N2CCOCC2)s1	-16.2%	1.2%	-19.7%	-0.6%	u	23.6%[10 µM]
CCOCCCNC(=O)C1CCC(CNS(=O)(=O)c2cccc3nsnc23)CC1 (configuration not stated)	2.6%	1.3%	25.1µM*	-0.1%	3.4%	-11.9%[10 µM]
Cc1ccc2[nH]c3c(c2c1)CN(C(=O)CN1CCN(c2ccccn2)CC1)CC3	10µM*	-4.9%	-22.4%	1.2%	-8.2%	-1.4%
SMILES	ALDH1A1 block	HTT aggregate	HPGD block	Luc counter	Lamin A splicing	HTT ATP protect
Fc1ccc(Cn2cnc3ccccc32)cc1	-6.2%	-4.9%	-2.0%	1.7%	-1.5%	3.8%
Cc1cc(C(=O)COc2cccnc2[N+](=O)[O-])c(C)n1Cc1cccs1	u	4.0%	x	3.5%	-24.6%[46 µM]	-22.8%[10 µM]
O=C(CSc1ccc(-c2ccco2)nn1)c1ccccc1	8.91µM*	16.5%	-19.2%	0.5%	-3.1%	-7.1%[10 µM]
O=C(CSc1ccccn1)Nc1ccc2ccccc2c1	-7.5%	6.6%[9.22 µM]	x	-3.1%	6.0%[46 µM]	8.5%[10 µM]
CCOc1ccccc1N1CCN(C2=C(NS(=O)(=O)c3cccs3)C(=O)c3ccccc3C2=O)CC1	10µM*	-12.8%	-16.7%	-27.4%	-7.2%	-32.1%
O=C(Oc1cc(-c2ccccc2)no1)c1cccc(C(F)(F)F)c1	7.94µM*	1.6%	-16.8%	-0.6%	0.0%	-8.0%
CCCCN1C(=O)C(NC(C)=O)c2ccccc21 (configuration not stated)	0.112µM*	-5.5%	2.6%	0.8%	-5.0%	-1.2%[10 µM]
O=C(NCCN=C1NS(=O)(=O)c2ccccc21)c1ccc2nccnc2c1	-1.1%	8.3%	-20.9%	7.1%	-5.4%	-3.8%
COC(=O)C1=C(C)N(C(C)c2ccccc2)C(=O)C1 (configuration not stated)	11.2%	17.8%	-6.1%	1.1%	-4.8%	-8.0%[10 µM]
Nc1cccc(Oc2ccc3c(c2)C(=O)N(CC2CCCO2)C3=O)c1 (configuration not stated)	8.91µM*	-7.5%[9.22 µM]	x	x	x	-5.0%[10 µM]
O=C(CSc1ncnc2nc[nH]c12)Nc1ccc(Br)cc1Cl	x	-0.9%[9.22 µM]	x	x	x	3.7%[10 µM]
Cc1cc(-c2nsc(=O)o2)c(S(C)(=O)=O)s1	2.82µM*	-9.0%	4.47µM*	5.7%	-8.7%	-1.7%[10 µM]
CCN(CC)CCNC(=O)COc1ccc(Cl)cc1Cl	8.9%	-17.4%	1.5%	-7.5%	4.5%	-7.5%
CC(C)(C)c1ccc(/C=N/NC(=O)Cc2c[nH]c3ccccc23)cc1	u	-8.4%	-23.0%	-4.1%	-6.4%	-29.7%
CN(C)c1ccc(C2N([C@H](C#N)c3ccc(N(C)C)cc3)CCCN2[C@@H](C#N)c2ccc(N(C)C)cc2)cc1 (some centres not stated)	1µM*	x	-7.4%	-0.2%[7.66 µM]	x	-7.3%[10 µM]
